Measurements taken from PubChem BioAssay AID1069 (NMMLSC, 2008).
Calls of active or inactive are those of the source.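 The calls were made as follows: active = high combined rank on largest and smallest cell-count-weighted shift across three tests, rank score above 45, floors 50 and 25 (some results past the limit were not filed as active); inactive = the rest.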

Assay: LNCaP granularity increase inducers, single-point recheck – cell-based, side scatter shift, flow cytometry, confirmation (AID 1069);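 also: LNCaP human prostate cancer cells in low-serum medium with charcoal-stripped FBS; percent of cells with raised granularity gated so DMSO controls show 10%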
Settings: LNCaP differentiation, 4 d, stronger effect = higher value

Row | Compound | side scatter shift (at 100 µM) | side scatter shift (side scatter shift, at 10 µM)
1 | O=C(NCc1ccc(Cl)cc1)c1noc2c1CCCC2 | 8% (inactive) | 3.3%
2 | Cc1cc(N2CCN(C)CC2)nc2ccc(NC(=O)c3ccc(Br)o3)cc12 | 0% (active) | 56.4%
3 | COc1ccc2nc3oc(C(=O)NCc4cccs4)cc3cc2c1 | 3.9% (inactive) | 3.9%
4 | CCc1ccc(-c2nc(CN3CCC(C(=O)NCCc4ccc(OC)c(OC)c4)CC3)c(C)o2)cc1 | 35.3% (inactive) | 21%
5 | COc1ccc2cc3c(N)nn(C(=O)Cc4ccccc4OC)c3nc2c1 | 20% (inactive) | 8.05%
6 | COC(=O)c1ccc2c(=O)n(Cc3ccco3)c(SCC(=O)Nc3ccc(C)c(Cl)c3)nc2c1 | 21% (inactive) | 10.6%
7 | Cc1ccc2[nH]c(=O)c3cc(C(=O)N(C)Cc4ccco4)sc3c2c1 | 4.2% (inactive) | 11.1%
8 | Cc1cc(N2CCN(C)CC2)nc2ccc(NC(=O)c3ccc4c(c3)OCO4)cc12 | 71.9% (active) | 24.6%
9 | COc1ccc(Nc2nc(N)nc(CN3CCC(Cc4ccccc4)CC3)n2)cc1 | 16.7% (inactive) | 33.3%
10 | Cc1oc(-c2cccc(Cl)c2)nc1CN1CCCC(C(=O)NCc2ccco2)C1 (stereo not drawn) | 50% (inactive) | 5.55%
11 | O=C(c1ccc(COCC(F)(F)F)o1)N1CCCCCC1 | 16.9% (inactive) | 4.95%
12 | CCOc1ccc(OCC)c(NC(=O)C2CCCN(S(=O)(=O)c3c(C)noc3C)C2)c1 (stereo not drawn) | 19.8% (inactive) | 2.05%
13 | Nc1ccc(-c2nc3c(Cl)c(N)ccc3[nH]2)cc1 | 20.2% (inactive) | 4.7%
14 | COc1cccc(Oc2cnc(N)nc2-c2ccc(OC)cc2O)c1 | 22.2% (inactive) | 6.3%
